From PubChem BioAssay
The entries come from a sample that favours hits as a whole.
HT1080NT lethal: kills 2HG-producing HT-1080-NT fibrosarcoma cells; Potency, µM (top dose mostly 46.1 µM), for inactives: at the highest dose activity, negative = less viability, hits mostly cytotoxic; HT-1080-NT fibrosarcoma viability, CellTiter-Glo ATP luminescence, 48 h; 360,000 compounds, 1.6% hits; AID 686970;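 also: NT is the 2HG producing partner of a matched IDH1 knockdown line; potency is read from the fitted curve at half-maximal effect; 0% = DMSO-treated cells and -100% = media-only wells without cells; nearly all actives have a fitted effect of over 55% in size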
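Compounds were tested in concentration-response format on HT-1080-NT cells for 48 hours at 37 degrees C. Cell viability came from CellTiter-Glo luminescence; curves were classified by r2, response magnitude and activity.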
TDP1 cell CPT: growth inhibition of DT40 Tdp1-/-;hTDP1 cells with camptothecin (screen for TDP1 inhibitors); Potency, µM (titrated, usually from 46.2 µM), for inactives: at the highest dose activity change, negative = growth inhibition, usual class: inhibitors; chicken DT40 Tdp1-/-;hTDP1 cells + 20 nM CPT, ATP luminescence, 48 h; 420,000 compounds, 12% hits; AID 686979; also: potency is read from the fitted curve at half-maximal effect; nearly all actives have a fitted effect of over 55% in size
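Chicken DT40 Tdp1-/- cells stably complemented with human TDP1 were seeded at 400 cells/well in medium containing 20 nM camptothecin, exposed to pin-transferred compounds, and grown at 37 °C for at least 48 hr. Viability was read as ATP luminescence.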
12-LOX inh: inhibitors of human 12S-lipoxygenase ALOX12 | P18054 | purified 12hLO, xylenol orange hydroperoxide absorbance | Potency, µM (titrated, usually from 108 µM), for inactives: at the highest dose activity change, negative = inhibition, hits mostly inhibitors | 580,000 compounds, 1.1% hits | AID 1671190; also: potency is read from the fitted curve at half-maximal effect
Target sequence (P18054 whole entry, looked up): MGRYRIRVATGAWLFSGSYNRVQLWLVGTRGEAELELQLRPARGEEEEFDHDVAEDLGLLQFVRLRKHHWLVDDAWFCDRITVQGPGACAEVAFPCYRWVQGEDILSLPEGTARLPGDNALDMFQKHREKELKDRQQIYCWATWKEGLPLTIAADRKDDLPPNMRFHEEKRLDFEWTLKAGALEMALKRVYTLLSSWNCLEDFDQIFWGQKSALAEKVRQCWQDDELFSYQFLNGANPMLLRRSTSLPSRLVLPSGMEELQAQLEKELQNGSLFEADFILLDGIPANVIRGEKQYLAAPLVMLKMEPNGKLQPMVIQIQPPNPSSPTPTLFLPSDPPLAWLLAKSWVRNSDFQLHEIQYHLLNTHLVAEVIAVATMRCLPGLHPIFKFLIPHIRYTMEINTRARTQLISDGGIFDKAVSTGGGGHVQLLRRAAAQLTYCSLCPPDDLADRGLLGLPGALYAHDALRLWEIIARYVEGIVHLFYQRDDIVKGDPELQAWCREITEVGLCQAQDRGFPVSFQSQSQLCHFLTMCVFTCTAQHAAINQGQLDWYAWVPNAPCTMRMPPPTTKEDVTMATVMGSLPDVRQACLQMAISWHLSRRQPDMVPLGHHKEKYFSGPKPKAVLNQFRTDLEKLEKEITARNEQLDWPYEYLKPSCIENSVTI
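Purified human 12hLO at 150 nM in 25 mM Hepes, 0.01% Triton X-100, pH 7.0, preincubated 15 min at room temperature with compound. Reaction started with 40 uM arachidonic acid, 30 min at room temperature. Hydroperoxide measured by Fe-xylenol orange, 573/405 nm absorbance ratio.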
HT1080 IDH1KD tx: toxicity to HT-1080 IDH1 knockdown cells (counter line); HT-1080 IDH1 knockdown viability, ATP luminescence, 48 h; Potency, µM (doses to about 46.1 µM), inactives show at the top dose activity, negative = toxicity, hits mostly cytotoxic; 360,000 compounds, 2% hits;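 also: potency is read from the fitted curve at half-maximal effect; 0% = DMSO wells and -100% = cell-free medium wells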
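Assay cells: HT-1080 with IDH1 knockdown, 750 per well, RPMI/5% FBS. Exposure: 48 h at 37 °C following 2 h pre-incubation. Read: CellTiter-Glo luminescence; fitted concentration-response, curve class assigned.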
IL-1B inflam inh: inhibitors of inflammasome signaling (IL-1 beta secretion). activity change, % at 57.5 µM. THP-1 LPS/ATP IL-1B secretion, AlphaLISA, 16 h; active compounds read low. 360,000 compounds, 4.7% hits; in the data active = activity change below about -50%; inconclusive = mostly about -30% to -49%
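Secreted IL-1B measured by AlphaLISA bead assay after 16 h compound exposure of THP-1 cells; compounds (final up to 57.5 uM) added 1 h before LPS (250 ng/mL) and ATP (1.25 mM) stimulation; lower signal means less secretion.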
DT40 TDP1 no CPT: qHTS for Inhibitors of human tyrosyl-DNA phosphodiesterase 1 (TDP1): qHTS in cells in absence of CPT. DT40 Tdp1-/- hTDP1 cells, no CPT, ATP luminescence, 48 h. Potency, µM (doses to about 46.2 µM), inactives show at the top dose activity change, negative = growth inhibition, actives largely listed as inhibitors. 420,000 compounds, 15% hits; also: potency is read from the fitted curve at half-maximal effect; nearly all actives have a fitted effect of over 55% in size
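Compound effects on proliferation are scored in DT40 Tdp1-/-;hTDP1 cells in the absence of CPT. ATP levels (CellTiter-Glo luminescence) are recorded after a ≥48 hr, 37 °C incubation.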
* hit, by the source's call; ! = not confirmed by another sample; [ ] = dose if it differs, or a comment. Unless noted, calls follow the shape of the dose curve; as a rule, active = well fitted curve in the direction sought with a large enough effect; inconclusive = small, poorly fitted or top-dose-only effect, or another doubt; inactive = no such curve, though single readings can be large; an effect the other way counts as inactive or inconclusive. Unless noted, % is scaled to controls: 0 for no effect and ±100 for the full control effect.

How did COc1ccc(/C=N/NC(=O)c2cc(-c3ccc4c(c3)OCO4)n[nH]2)cc1OC do in these assays?
HT1080NT lethal: -3.9%; TDP1 cell CPT: 18.4µM*; 12-LOX inh: -21.4%; HT1080 IDH1KD tx: -1.7%; IL-1B inflam inh: inconclusive; DT40 TDP1 no CPT: 11.6µM*

Results for OC[C@H]1O[C@@H](n2cnc3c(NCc4ccco4)ncnc32)[C@H](O)[C@@H]1O ?
HT1080NT lethal: 5.8µM*; TDP1 cell CPT: 2.31µM*; 12-LOX inh: -9.5%; HT1080 IDH1KD tx: 6.51µM*; IL-1B inflam inh: 73.5; DT40 TDP1 no CPT: 2.06µM*

Results for Cc1cccc(C2=NC(C(F)(F)F)(C(F)(F)F)c3c(n(-c4ccc(F)cc4)c(=O)[nH]c3=O)N2)c1 ?
HT1080NT lethal: -4.4%; TDP1 cell CPT: 20.6µM*; 12-LOX inh: -2.6%; HT1080 IDH1KD tx: -1.4%; IL-1B inflam inh: 3.3; DT40 TDP1 no CPT: 16.4µM*

Results for O=C(CSc1ccc(-c2cccs2)nn1)Nc1ccccc1 ?
HT1080NT lethal: -11.5%; TDP1 cell CPT: 13µM*!; 12-LOX inh: -9.1%; HT1080 IDH1KD tx: -5.5%; IL-1B inflam inh: -15.4; DT40 TDP1 no CPT: 20.6µM*

How did CCOc1ccc(NC(=O)c2ccc(F)c(S(=O)(=O)N(CC)Cc3ccccc3)c2)cc1 do in these assays?
TDP1 cell CPT: 14.6µM*; 12-LOX inh: inconclusive; DT40 TDP1 no CPT: 20.6µM*

What do the screens show for `Cc1ccc(C2NC(=O)N(CC(=O)Nc3cccc(C#N)c3)C3=C2C(=O)OC3)cc1` (configuration not stated)?
12-LOX inh: 8.1%

Results for Cc1ccc(S(=O)(=O)N2c3ccccc3OCC2c2ccccc2)cc1 (configuration not stated) ?
HT1080NT lethal: inconclusive; TDP1 cell CPT: 29.1µM*; 12-LOX inh: -12.9%; HT1080 IDH1KD tx: inconclusive; IL-1B inflam inh: 5.0; DT40 TDP1 no CPT: 16.4µM*

How did CCOC(=O)CSc1nc2cc(OCC)ccc2cc1C#N do in these assays?
HT1080NT lethal: -1.5%; TDP1 cell CPT: -21.1%; 12-LOX inh: -20.2%; HT1080 IDH1KD tx: 2.6%; IL-1B inflam inh: 12.2; DT40 TDP1 no CPT: -24.3%

Results for Cc1ccc(NS(=O)(=O)c2ccc(C(=O)N3CCN(S(=O)(=O)c4ccccc4)CC3)cc2)cc1 ?
HT1080NT lethal: -1.1%; TDP1 cell CPT: 11.6µM*; 12-LOX inh: inconclusive; HT1080 IDH1KD tx: -12.2%; IL-1B inflam inh: 3.1; DT40 TDP1 no CPT: 7.31µM*

Results for COc1ccc2c(c1)OC(=O)CC2c1cc(OC)c(OC)c(OC)c1 (configuration not stated) ?
HT1080NT lethal: inconclusive; TDP1 cell CPT: inconclusive; 12-LOX inh: -2.7%; HT1080 IDH1KD tx: 14.6µM*; IL-1B inflam inh: 78.8; DT40 TDP1 no CPT: inconclusive

What do the screens show for `COc1ccc(N2CCN(C(=O)c3ccc(NS(=O)(=O)c4ccc(F)c(F)c4)cc3)CC2)cc1`?
HT1080NT lethal: -2.2%; TDP1 cell CPT: inconclusive; 12-LOX inh: 0.0%; HT1080 IDH1KD tx: -2.0%; IL-1B inflam inh: 6.1; DT40 TDP1 no CPT: inconclusive

Results for COC(=O)N/N=C/c1cn(CCOc2cccc(OC)c2)c2ccccc12 ?
HT1080NT lethal: -17.6%; TDP1 cell CPT: inconclusive; 12-LOX inh: 0.0%; HT1080 IDH1KD tx: 0.0%; IL-1B inflam inh: -7.7; DT40 TDP1 no CPT: 20.6µM*

How did COc1cccc(CN(C(=O)c2oc3ccc(Br)cc3c2C)C2CCS(=O)(=O)C2)c1 (configuration not stated) do in these assays?
TDP1 cell CPT: 14.6µM*; 12-LOX inh: -22.8%; DT40 TDP1 no CPT: 16.4µM*

What do the screens show for `O=C(c1ccccc1)C(c1ccccc1)c1ccccc1`?
HT1080NT lethal: 14.9%; TDP1 cell CPT: 3.2%; 12-LOX inh: 17.6%; HT1080 IDH1KD tx: 8.9%; IL-1B inflam inh: 11.4; DT40 TDP1 no CPT: -24.9%

What do the screens show for `CCOC(=O)CNNC(=O)Nc1ccc(Cl)c(Cl)c1`?
HT1080NT lethal: 10.6%; TDP1 cell CPT: -9.4%; 12-LOX inh: -13.8%; HT1080 IDH1KD tx: 12.0%; IL-1B inflam inh: -19.6; DT40 TDP1 no CPT: -17.1%

How did Cc1cc(NS(=O)(=O)c2ccc(NC(=S)NCc3ccccc3)cc2)no1 do in these assays?
HT1080NT lethal: -6.7%; TDP1 cell CPT: -6.6%; 12-LOX inh: 44.7µM*; HT1080 IDH1KD tx: 3.9%; IL-1B inflam inh: 7.6; DT40 TDP1 no CPT: -5.4%

Results for CCc1nc2c(OCc3ccc(Cl)cc3)cccn2c1N(C=O)Cc1ccc(OC)cc1 ?
HT1080NT lethal: inconclusive; TDP1 cell CPT: 20.6µM*; 12-LOX inh: -4.1%; HT1080 IDH1KD tx: inconclusive; IL-1B inflam inh: 0.0; DT40 TDP1 no CPT: inconclusive

How did N#CC1=C(c2ccc(-c3ccccc3)cc2)COC1=O do in these assays?
HT1080NT lethal: 14.7%; TDP1 cell CPT: -4.8%; 12-LOX inh: 50.1µM*; HT1080 IDH1KD tx: -5.2%; IL-1B inflam inh: inconclusive; DT40 TDP1 no CPT: -29.3%

How did CCCCC(CC)COC(=O)c1ccccc1C(=O)O (configuration not stated) do in these assays?
TDP1 cell CPT: -1.8%[92.5 µM]; 12-LOX inh: -3.5%[57.4 µM]; DT40 TDP1 no CPT: -15.2%[92.5 µM]

What do the screens show for `Cc1ccc(C(=O)N2CCN(c3ccc(NC(=O)c4ccc5c(c4)OCCO5)cc3)CC2)cc1`?
HT1080NT lethal: -3.6%; TDP1 cell CPT: 16.4µM*; 12-LOX inh: -8.4%; HT1080 IDH1KD tx: -13.2%; DT40 TDP1 no CPT: inconclusive

Results for COc1ccc(-n2ncc3c(NCc4ccco4)ncnc32)cc1 ?
HT1080NT lethal: -6.4%; TDP1 cell CPT: -6.6%; 12-LOX inh: 31.6µM*; HT1080 IDH1KD tx: 6.8%; IL-1B inflam inh: -4.8; DT40 TDP1 no CPT: -14.4%

What do the screens show for `N#Cc1ccc(-c2nc3c(Cl)cc(C(F)(F)F)cn3c2Cc2ccsc2)cc1`?
HT1080NT lethal: -3.8%; TDP1 cell CPT: -8.8%; 12-LOX inh: inconclusive; HT1080 IDH1KD tx: -5.4%; IL-1B inflam inh: 17.2; DT40 TDP1 no CPT: -11.4%

Results for COC(=O)c1ccc(Cn2nc(-c3cc(C)ccc3C)ccc2=O)cc1 ?
HT1080NT lethal: inconclusive; TDP1 cell CPT: -27.6%; 12-LOX inh: 14.8%; HT1080 IDH1KD tx: -3.1%; IL-1B inflam inh: 12.4; DT40 TDP1 no CPT: inconclusive

What do the screens show for `Cc1ccc(NC(=O)C(=O)NCC2CCCN2S(=O)(=O)c2cccs2)c(C)c1` (configuration not stated)?
HT1080NT lethal: -1.6%; TDP1 cell CPT: 18.4µM*; 12-LOX inh: 20.3%; HT1080 IDH1KD tx: -10.6%; IL-1B inflam inh: -10.2; DT40 TDP1 no CPT: inconclusive

What do the screens show for `O=C(NC(c1ccccc1)c1cnccn1)C1CCN(CCCOc2ccccc2)CC1` (configuration not stated)?
HT1080NT lethal: 0.0%; TDP1 cell CPT: -1.4%; 12-LOX inh: -4.7%; HT1080 IDH1KD tx: 15.1%; IL-1B inflam inh: -10.1; DT40 TDP1 no CPT: -26.4%

How did COc1ccc(OC)c(-c2csc(NC(=O)Cc3cccs3)n2)c1 do in these assays?
HT1080NT lethal: -2.4%; TDP1 cell CPT: -6.7%; 12-LOX inh: -10.2%; HT1080 IDH1KD tx: -0.7%; IL-1B inflam inh: -17.5; DT40 TDP1 no CPT: inconclusive

What do the screens show for `CCSc1nn(CC(=O)N(CC)CC)c2nc3c(c(=O)n12)C(C)(CC)Cc1ccccc1-3` (configuration not stated)?
12-LOX inh: -16.2%
